# Screens (PubChem)
# Rows were chosen to be rich in hits. Some 9% of all compounds tested hit in one or more screens of this group.
# Lamin A splicing – qHTS Assay for Modulators of Lamin A Splicing | HeLa LMNA splicing GFP/RFP minigene ratio, 48 h | 200,000 tested, 0.01% active | AID 1487, 2009 | Potency, µM (doses to about 46.1 µM), hits mostly inhibitors; active = well fitted inhibition curve with a large enough effect in the signal ratio, with a control signal flat, not every such curve was filed as active; inconclusive = small, poorly fitted or top-dose-only effect, or effect the other way, or a change in a side signal; the % refers to the signal ratio
#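 S3 HeLa stable clones carrying a lamin A-EGFP splicing minigene plus DsRed2 were seeded at 600 cells/well in Opti-MEM with 2% FBS, pin-dosed and incubated 48 h at 37°C. Acumen cytometry (488 nm) gave the GFP/RFP total-intensity ratio.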
# HPGD inh – qHTS Assay for Inhibitors of HPGD (15-Hydroxyprostaglandin Dehydrogenase) | 15-hydroxyprostaglandin dehydrogenase [NAD(+)] (Homo sapiens), P15428 | purified HPGD, NADH fluorescence kinetic, PGE2 substrate | Potency, µM, most hits filed as inhibitors | 150,000 tested, 4.3% active; active = well fitted inhibition curve with a large enough effect, not every such curve was filed as active; inconclusive = small, poorly fitted or top-dose-only effect, or another doubt; inactive = no such curve, though single readings can be large or run the other way
# Target sequence (P15428 whole entry, looked up): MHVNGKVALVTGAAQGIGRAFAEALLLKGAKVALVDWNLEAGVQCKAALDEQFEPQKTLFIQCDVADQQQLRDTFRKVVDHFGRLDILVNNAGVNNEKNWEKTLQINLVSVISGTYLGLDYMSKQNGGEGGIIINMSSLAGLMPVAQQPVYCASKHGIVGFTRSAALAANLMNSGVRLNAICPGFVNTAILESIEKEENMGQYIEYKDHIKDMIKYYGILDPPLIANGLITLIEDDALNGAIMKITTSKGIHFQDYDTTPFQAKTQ
#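 20 nM HPGD preincubated 15 min at room temperature with compound in 50 mM Tris-HCl pH 8, 0.01% Tween 20. Started with 1 mM NAD+ and 30 uM prostaglandin E2; NADH fluorescence (360/450 nm) read 5 times over 30-s intervals, last minus first.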
# Luc counter – Counterscreen for Luciferase (Kinase-Glo TM) Inhibition; Luciferin 4-monooxygenase (Photuris pensylvanica), Q27757; Kinase-Glo luciferase, ATP luminescence, 8 min; Potency, µM (doses to about 38.3 µM), hits mostly inhibitors; 200,000 tested, 0.28% active; AID 1379, 2008; also: nearly all actives have a fitted effect of over 60% in size
#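 Substrate mix (final 50 mM imidazole pH 7.2, 50 mM KCl, 7 mM MgCl2, 10 uM ATP, 0.01% Tween 20, 0.05% BSA) plus pin-tool compound, then Kinase-Glo detection mix; 8 min ambient, luminescence read.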
# IMPase Li cell – qHTS Assay for Identifying the Cell-Membrane Permeable IMPase Inhibitors: Potentiation with Lithium; 210,000 tested, 0.35% active; CHO-M1 cells, IP1 TR-FRET (IP-One), carbachol + lithium; AID 1457, 2008; Potency, µM (series often up to 59.4 µM), hits mostly inhibitors;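 also: IP1 builds up when IMPase is blocked and the TR-FRET signal falls; nearly all actives have a fitted effect of over 50% in size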
#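 IP1 accumulation measured by competitive TR-FRET in lysed CHO-M1 cells after 30 min compound exposure at 37C, with a small lithium addition to potentiate weak responses. Hill-equation AC50 from ratio and donor-channel data.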
# ALDH1A1 block – qHTS Assay for Inhibitors of Aldehyde Dehydrogenase 1 (ALDH1A1) | Aldehyde dehydrogenase 1A1 (Homo sapiens), P00352 | Purified ALDH1A1, NADH fluorescence, propionaldehyde substrate | Potency, µM (titrated, usually from 75.3 µM), actives largely listed as inhibitors | 220,000 tested, 7.3% active | AID 1030, 2008; active = well fitted inhibition curve with a large enough effect, not every such curve was filed as active; inconclusive = small, poorly fitted or top-dose-only effect, or another doubt; inactive = no such curve, though single readings can be large or run the other way
# Hits are given with their value; n = inactive; u = inconclusive; x = not tested or not shown; [ ] = remark or other dose. Unless noted, calls follow the shape of the dose curve; as a rule, active = well fitted curve in the direction sought with a large enough effect; inconclusive = small, poorly fitted or top-dose-only effect, or another doubt; inactive = no such curve, though single readings can be large; an effect the other way counts as inactive or inconclusive.
SMILES,Lamin A splicing,HPGD inh,Luc counter,IMPase Li cell,ALDH1A1 block
O=C(Nc1ccccc1)N1C2CCC1CC(O)(c1cccnc1)C2 (centres undefined),n,n,n,n,n
CCN(CC)CCN(C(=O)c1ccc(C(C)=O)cc1)c1nc2ccc(Cl)cc2s1,n[9.22 µM],x,n,n,n
COc1ccc(C(=O)C2CCCN(C(=O)c3cccs3)C2)cc1F (centres undefined),n,x,n,n,u
CC1(CC(=O)N/N=C/c2ccc(-c3cccc(C(F)(F)F)c3)o2)OCCO1,u,n,n,n,n
O=C(Nc1cc(C(F)(F)F)ccc1N1CCOCC1)C1Cc2ccccc2CN1C(=O)c1ccco1 (centres undefined),n,u,n,n,22µM
COc1ccc(-c2noc(-c3ccccc3Cl)n2)cc1OC,n,n,n,8.9µM,u
CCCC(C(=O)NC1CCCC1)N(Cc1ccc2c(c1)OCO2)C(=O)c1snc(C(N)=O)c1N (centres undefined),n,n,n,n,13µM
O=C(CCl)Nc1cccc(S(=O)(=O)N2CCCCCC2)c1,u,x,x,x,0.71µM
Cc1cccc(NS(=O)(=O)c2ccc3c(c2)CCCN3C(=O)C2CCC2)c1C,n,x,x,x,x
O=c1oc2ccccc2c(N2CCCC2)c1CN1CCCC1,u,n,n,n,14µM
CC(C)N(Cc1ccccc1)C(=O)/C=C/c1ccccc1[N+](=O)[O-],u,x,n,n,5.6µM
CCc1ccc(N2CSC3=C(C#N)C(c4cccs4)CC(=O)N3C2)cc1 (centres undefined),n,13µM,n,n,8.9µM
NC(=O)OC[C@H](O)COc1ccc(Cl)cc1,u,n,n,n,n
O=C(O)C1CN(CCCP(=O)(O)O)CCN1 (centres undefined),u,n,n,n,n
COc1ncc2nc(-c3ccc(F)cc3)c(=O)n(-c3ccccc3)c2n1,n,x,x,n,u
Cc1occc1-c1nnc(SCC(=O)Nc2ccccc2-c2ccccc2)n1C,u,n,n,n,22.4µM
Cc1ccc(-n2nnnc2SCC(=O)c2ccc3c(c2)NC(=O)CO3)c(C)c1,n,n,n,n,u
Cn1ccc2cc(S(=O)(=O)N3CCN(C(=O)Nc4ccc(F)cc4F)CC3)ccc21,n,x,x,x,x
Cc1cccc(NC(=S)Nn2cnnc2)c1C,x,x,n,n,7.9µM
C=CCNC(=O)c1ccccc1NC(=O)C1COc2ccccc2O1 (centres undefined),u,x,n,n,n
CC(C)(C)c1ccc(/C=C/C(=O)N2CCOCC2)cc1,n,25µM,n,n,u
CCCCNC(=S)Nc1cccc(C(C)=O)c1,n,32µM,n,n,n
CC(C)=CC(=O)NCCc1ccccc1,n,20µM,u,n,u
COc1ccc(N/C=C(/C(C)=O)c2ccccc2)cc1,n,22µM,n,n,10µM
COc1ccccc1-n1c(SCC(=O)N2CCc3ccccc32)nc2c(c1=O)SCC2,u,n,n,n,11µM
SMILES,Lamin A splicing,HPGD inh,Luc counter,IMPase Li cell,ALDH1A1 block
Cc1nc(NC(C)c2ccccc2)c2oc3ccccc3c2n1 (centres undefined),u,n,n,n,n
C=C(N(C)C)[C@]1(C)C[C@H]1[C@H](NC(=O)CNC(=O)OCc1ccccc1)c1ccccc1,x,n,n,n,n
CC1CCCC(NS(=O)(=O)c2ccc3c(c2)OCCO3)C1C (centres undefined),n,n,n,n,14µM
C(=C\c1ccccc1)/CNCC1CCCO1 (centres undefined),x,x,n,n,25.1µM
OCCSc1nnc(Nc2ccccc2)s1,n,n,n,n,u
O=C1CCCC(O)=C1Sc1ccccc1C(=O)O,x,x,n,n,n
Cn1ccc2c(OCC(=O)NCc3ccc(F)cc3)cccc2c1=O,n,x,x,x,x
CC(C)CN(CC(C)C)S(=O)(=O)N1CCC(C(=O)NCc2ccc3c(c2)OCO3)CC1,x,x,n,n,n
Cc1ccc(NC(=O)Cn2c(=S)[nH]c3ccccc32)cc1,x,x,n,n,10µM
CCN(CC)C(=O)CSc1nc2ccccc2c(=O)[nH]1,n,8.9µM,n,n,u
COc1cccc(-c2nnc3n2N=C(c2cc(OC)ccc2OC)CS3)c1,n,28µM,n,n,n
Cc1ccc(NC2=NCC(=O)N2C2CCCC2)c(C)c1,n,n,n,n,n
CC(=O)Nc1ccc(OCC(O)Cn2c3ccccc3c3ccccc32)c(C)c1 (centres undefined),u,25µM,n,n,n
O=[N+]([O-])c1cc(/C=N/n2cnnc2)ccc1N1CCCC1,u,x,n,n,1µM
CCOC(=O)c1cc(-c2ccc(F)cc2)n(CC(=O)NC2CCCCCC2)c1C,n,x,x,x,x
CCCCCC1(C)NC(=S)N(c2ccccc2)N1 (centres undefined),x,x,n,n,u
C=CCn1c(N)cc(=O)nc1SCC(=O)Nc1ccc(C)cc1,n,x,n,n,n
